# Reference: PubChem BioAssay (NCI)
# Compounds without any hit were thinned out: in the full panel of roughly 83,000, 20% have a hit.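 Each cell line was grown in a 96-well plate and treated with one concentration of compound for 48 hours. Values below 10 were considered active.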 A number with no mark means an inactive call. Activity calls are given as the source filed them.
# Test system: MCF7 breast
# Assay: NCI-60 one-dose screen, 48 h (100 = growth as untreated, 0 = no growth, -100 = all killed)
# Details: 10 µM unless noted
row,Compound,growth
1,COC(=O)c1ccc(-c2c(-c3ccccc3)c(F)c3oc(C(=O)OC)c(N)c3c2-c2ccccc2)cc1,75.6%
2,C#CCN(C)CCCOc1ccc(N(C)C(=O)c2cc(C(C)C)c(O)cc2O)cc1Cl,7.62% (active)
3,COc1c2c(c(Br)c3c1C(CCc1ccccc1)N(C)CC3)OCO2 (stereo not drawn),18.6%
4,CN(C(=O)CN1C(=O)/C(=C/c2ccco2)SC1=S)C1CCS(=O)(=O)C1 (stereo not drawn),91.1%
5,COc1ccc(-c2nnc3c(/C=C/c4ccc(Br)cc4)nc4ccccc4n23)cc1,0% (active)
6,CN(C)c1nc(NCCNS(=O)(=O)c2ccc(C3=Nc4c(N)nc(N)nc4NC(c4ccc(Cl)cc4)C3)cc2)nc(N2CCOCC2)n1 (stereo not drawn),22.4%
7,CC1=C(C(=O)OCc2ccccc2)C(c2cccc3ccccc23)n2c(nc3ccccc32)N1 (stereo not drawn),12.7%
8,NNc1ncnc2sc3c(c12)CCN(Cc1ccccc1)C3,9.55% (active)
9,c1n[nH]cc1-c1nc2ccc3[nH]ncc3c2c2c1CC1(CC2)COC1,62.4%
10,CC[C@]12C=CCN3CC[C@]4(C(=C(C(=O)OC)C1)Nc1cc(OC)c([C@@H]5[C@H]6O[C@H]6[C@@]6(CC)CC(C(=O)OC)=C7Nc8cc(OC)ccc8[C@@]78CCN5[C@@H]68)cc14)[C@@H]32,17.2%
11,COc1sc(/C=N/NC(=O)c2[nH]c3ccc(Br)cc3c2-c2ccccc2)cc1Br,4.42% (active)
12,Cc1nc(Nc2ccccn2)sc1C1=NNC(c2ccccc2F)C1 (stereo not drawn),20.1%
13,CN1CCN(c2ccc3c4c(cccc24)C(=O)N(c2cccc(-c4nn(-c5ccccc5)cc4-c4nc5ccccc5s4)c2)C3=O)CC1,5.13% (active)
14,Cc1ccc2c(c1)nc(-c1ccccc1)n2CC(=O)N=Nc1c(O)[nH]c2ccc(Cl)cc12,-64% (active)
15,O=C(N/N=C/c1ccc(Br)o1)c1[nH]c2ccc(Br)cc2c1-c1ccccc1,0.0933% (active)
16,COc1cc(/C=C/C(=O)c2ccc(S(=O)(=O)NCCNc3nc(N(C)C)nc(N4CCOCC4)n3)cc2)cc(OC)c1OC,-96.4% (active)
17,COc1cc(/C=C/C(=O)c2cnn(-c3cc(=O)[nH]c4ccccc34)c2C)cc(OC)c1OC,10.8%
18,Cc1ccccc1Nc1nnc(-c2c[nH]c3ccccc23)o1,21.8%
19,O=CNc1ccc(-n2cnc3cc(-c4ccc(O)cc4)ccc32)cc1,71.8%
20,C#CCN(C)CCCOc1ccc(N(CC)C(=O)c2cc(C(C)C)c(O)cc2O)cc1Cl,0.137% (active)
21,CCOC(=O)/C(F)=C/C1CC1CCc1ccc(OCC)cc1 (stereo not drawn),85.7%
22,O=C(CSc1nc2c(c(=O)[nH]1)CCCC2)Nc1ccccc1C(=O)O,85.9%
23,O=C1CCC(N2C(=O)c3cccc(NCCCCCC(=O)N4CCN(c5ccc6nc7c(nc6c5C(F)(F)F)C(=O)c5ncccc5C7=O)CC4)c3C2=O)C(=O)N1 (stereo not drawn),-71.6% (active)
24,O=C(c1cc2cc(OCCCN3CCC3)ccc2[nH]1)N1C[C@@H](CCl)c2c1cc(OCc1ccccc1)c1ccccc21,-9.07% (active)
25,CC(C)C[C@H](NC(=O)CNC(=O)C[C@H]1O[C@@H]2OC3(C)CC[C@H]4[C@H](C)CC[C@@H]([C@H]1C)[C@@]24O3)B(O)O,20.3%

# Test system: HCT-116 colon
# Assay: as above
# Details: 10 µM unless noted
row,Compound,growth
1,CC1=C(C(=O)Nc2ccccc2)C(c2cccc3ccccc23)n2c(nc3ccccc32)N1 (stereo not drawn),0.0484% (active)
2,COc1ccc2nc(NC(=O)c3ccc(N(C)C)cc3)sc2c1,79.8%
3,C[C@H]1[C@@H](CC(=O)N[C@@H](Cc2coc3ccccc23)B(O)O)O[C@@H]2OC3(C)CC[C@H]4[C@H](C)CC[C@@H]1[C@@]24O3,-56.6% (active)
4,Fc1ccc(N2CC(Cn3c(C(F)(F)F)cc4c(Cl)ncnc43)C2)c(F)c1,-92.1% (active)
5,Cn1cc(-c2cc(N)n3nc(-c4c[nH]c5ccc(F)cc45)cc3n2)c2cc(Br)cnc21,-26.9% (active)
6,O=C1Nc2ccc(F)cc2/C1=C/C(=O)c1cc2ccccc2oc1=O,88.7%
7,O=C(CSc1nc2ccccc2c(=O)[nH]1)NNC(=O)c1ccccc1Cl,109%
8,CCCCNc1ccc2c3c(cccc13)C(=O)N(NCC(O)COc1ccc3c(C)cc(=O)oc3c1)C2=O (stereo not drawn),91.9%
9,COc1cc(CNC(=O)C[C@H](C)CCC=C(C)C)ccc1OCc1cn(-c2ccccc2Cl)nn1,49.7%
10,Cc1cccc(-c2ccccc2Oc2ccc3nnc(Cl)n3n2)c1,104%
11,CCOc1ccccc1[C@H]1C(C(=O)c2ccc(Cl)cc2)C2(N[C@@H]1c1ccccc1)C(=O)Nc1ccccc12 (stereo partly drawn),3.88% (active)
12,CCc1ccccc1-c1nc(CN[C@@H]2C[C@@H]3C[C@H]([C@H]2C)C3(C)C)c(C)o1,-82.4% (active)
13,COc1cc(C=O)ccc1OC(=O)c1cc(-c2ccc(C)cc2)n(-c2ccc(S(C)(=O)=O)cc2)n1,98.7%
14,COC(=O)c1ccc(-c2c(-c3ccccc3)c(F)c3oc(C(=O)OC)c(N)c3c2-c2ccccc2)cc1,84.3%
15,C#CCN(C)CCCOc1ccc(N(C)C(=O)c2cc(C(C)C)c(O)cc2O)cc1Cl,7.57% (active)
16,COc1c2c(c(Br)c3c1C(CCc1ccccc1)N(C)CC3)OCO2 (stereo not drawn),11%
17,CN(C(=O)CN1C(=O)/C(=C/c2ccco2)SC1=S)C1CCS(=O)(=O)C1 (stereo not drawn),96.7%
18,COc1ccc(-c2nnc3c(/C=C/c4ccc(Br)cc4)nc4ccccc4n23)cc1,-53.8% (active)
19,CN(C)c1nc(NCCNS(=O)(=O)c2ccc(C3=Nc4c(N)nc(N)nc4NC(c4ccc(Cl)cc4)C3)cc2)nc(N2CCOCC2)n1 (stereo not drawn),30.9%

row,Compound,growth
1,CC1=C(C(=O)OCc2ccccc2)C(c2cccc3ccccc23)n2c(nc3ccccc32)N1 (stereo not drawn),17.7%
2,NNc1ncnc2sc3c(c12)CCN(Cc1ccccc1)C3,42.6%
3,c1n[nH]cc1-c1nc2ccc3[nH]ncc3c2c2c1CC1(CC2)COC1,15.4%
4,CC[C@]12C=CCN3CC[C@]4(C(=C(C(=O)OC)C1)Nc1cc(OC)c([C@@H]5[C@H]6O[C@H]6[C@@]6(CC)CC(C(=O)OC)=C7Nc8cc(OC)ccc8[C@@]78CCN5[C@@H]68)cc14)[C@@H]32,20.5%
5,COc1sc(/C=N/NC(=O)c2[nH]c3ccc(Br)cc3c2-c2ccccc2)cc1Br,-5.78% (active)
6,Cc1nc(Nc2ccccn2)sc1C1=NNC(c2ccccc2F)C1 (stereo not drawn),34.3%
7,CN1CCN(c2ccc3c4c(cccc24)C(=O)N(c2cccc(-c4nn(-c5ccccc5)cc4-c4nc5ccccc5s4)c2)C3=O)CC1,79%
8,Cc1ccc2c(c1)nc(-c1ccccc1)n2CC(=O)N=Nc1c(O)[nH]c2ccc(Cl)cc12,-82.5% (active)
9,O=C(N/N=C/c1ccc(Br)o1)c1[nH]c2ccc(Br)cc2c1-c1ccccc1,-13.3% (active)
10,COc1cc(/C=C/C(=O)c2ccc(S(=O)(=O)NCCNc3nc(N(C)C)nc(N4CCOCC4)n3)cc2)cc(OC)c1OC,-100% (active)
11,COc1cc(/C=C/C(=O)c2cnn(-c3cc(=O)[nH]c4ccccc34)c2C)cc(OC)c1OC,5.92% (active)
12,Cc1ccccc1Nc1nnc(-c2c[nH]c3ccccc23)o1,19.3%
13,O=CNc1ccc(-n2cnc3cc(-c4ccc(O)cc4)ccc32)cc1,85.6%
14,C#CCN(C)CCCOc1ccc(N(CC)C(=O)c2cc(C(C)C)c(O)cc2O)cc1Cl,-3.98% (active)
15,CCOC(=O)/C(F)=C/C1CC1CCc1ccc(OCC)cc1 (stereo not drawn),93.7%
16,O=C(CSc1nc2c(c(=O)[nH]1)CCCC2)Nc1ccccc1C(=O)O,96.2%
17,O=C1CCC(N2C(=O)c3cccc(NCCCCCC(=O)N4CCN(c5ccc6nc7c(nc6c5C(F)(F)F)C(=O)c5ncccc5C7=O)CC4)c3C2=O)C(=O)N1 (stereo not drawn),-86% (active)
18,O=C(c1cc2cc(OCCCN3CCC3)ccc2[nH]1)N1C[C@@H](CCl)c2c1cc(OCc1ccccc1)c1ccccc21,-80.6% (active)
19,CC(C)C[C@H](NC(=O)CNC(=O)C[C@H]1O[C@@H]2OC3(C)CC[C@H]4[C@H](C)CC[C@@H]([C@H]1C)[C@@]24O3)B(O)O,-67.2% (active)
